This test concerns MDA-MB-468 breast. Put plainly: NCI-60 one-dose screen, 48 h (100 = growth as untreated, 0 = no growth, -100 = all killed). The conditions noted are these: 10 µM unless noted.

“And” between values parts separate entries of the source, which are not always exact repeats. Equal values may be shown once. About 83,000 compounds went through this panel and 20% of them were active in at least one assay; those are over-represented in the sample as a whole.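 A percent growth of 40 corresponds to 60% growth inhibition; 0 means no net growth; -100 means all cells died. Active threshold: below 10.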 Unmarked numbers belong to inactive results. The source made the active and inactive calls.

As for `CCOc1ccc(S(=O)(=O)Nc2ccc3c(c2)N(S(=O)(=O)CC)CCC3)cc1`, the growth is 85.4%.
With `Clc1ccc(Nc2ncc(Cc3cccc(Cl)c3Cl)s2)cc1`, the growth was 99.4%.
As for `Cc1ccc(-c2c3c(N)nc(-c4ccncc4)nc3nc3c2c(C)nn3-c2ccccc2)cc1`, the figure is 43.6%; as for `COc1ccc(Cn2cc3c(c2-c2cc(OC)c(OC)c(OC)c2)CCc2cnoc2-3)cc1N`, -10.1% (active); as for `Clc1ccc(C(SCc2ccccc2)SCc2ccccc2)cc1`, 77.7%.
Then `CCC(=C(c1ccc(OCCCN(C)C)cc1)c1ccc(OCCCN(C)C)cc1)c1ccc(Cl)cc1`, with -74.4% (active); and `CCOC(=O)Nc1ccc2nc(N3CCCCCC3)sc2c1`, with -4.19% (active).
Then `COc1cc(/C=C2\CN(S(=O)(=O)c3ccc(C)cc3)C/C(=C\c3cc(CN4CCCCC4)c(O)c(OC)c3)C2=O)cc(CN2CCCCC2)c1O`, with -63.3% (active); and `Nc1ccc(Cl)c([N+](=O)[O-])c1`, with 98.5%; and `O=C1c2ccccc2C(=O)c2c(N=Nc3sc(=O)[nH]c3S)cccc21`, with 104%.
`Fc1ccc2[nH]cc(-c3nc(-c4c[nH]c5ccncc45)cs3)c2c1`: the growth was -65.6% (active).
Regarding `NCCn1cc(-c2nc(-c3c[nH]c4ncccc34)cs2)c2ccccc21`, the growth was 40.5%.
In the case of `COc1ccc(-c2nn(-c3cccc(Cl)c3)cc2-c2cc(-c3ccc(Br)cc3)[nH]c(=O)c2C#N)cc1`, the growth was 75.1%.
As for `CCN(CC)CCCC(Cc1ccccc1)Nc1c2ccc(Cl)cc2nc2ccc(OC)cc12` (stereo not drawn), the figure is -72.3% (active); as for `CC(C)C(=O)Nc1n[nH]c2cc(-c3cccc(NS(=O)(=O)C4CC4)c3)ccc12`, 21.6%; as for `CN1CCN(CC(=O)N2c3cccc4cccc(c34)N(C(=O)CN3CCN(C)CC3)C2c2cn(-c3ccccc3)nc2-c2cccc([N+](=O)[O-])c2)CC1`, -68.9% (active).
As for `O=C(NNc1nc2cc(F)ccc2n2c(CN3CC4(COC4)C3)ccc12)c1cnccn1`, the figure is -16.1% (active).
Then `CCOC(=O)c1cc(C(=O)c2cc(OC)cc(OC)c2)n2nc(C)ccc12`, with 29.8%; and `O=c1ssc(Cl)c1-c1ccccc1`, with 97.3%; and `CC(C)C(C#N)(C(C)C)C(C)C`, with 109%.
`Cc1ccc(N2CCN(C(C)C(N)=O)CC2)cc1` (stereo not drawn): the growth was 109%.
As for `CC(=O)OCC(=O)O[C@@H]1C[C@]2(C(C)C)O[C@@]1(C)[C@@H]1CC[C@@H](C)[C@H]1[C@@H]2OC(=O)/C=C/c1ccccc1`, the figure is 83.7%.
Turning to `Cc1cc(C(c2ccccc2)c2ccccc2)ccc1NS(=O)(=O)c1ccccc1`, the growth was 111%.
As to `C/C(=N\O)[C@H]1C[C@]23CC[C@]4(C)[C@H](CC[C@@H]5[C@@]6(C)CC/C(=N/O)C(C)(C)[C@@H]6CC[C@]54C)[C@H]2[C@H](C)C1(C)OC3`, the growth is 103%.
Then `CC(CN=Cc1ccccc1O)N=Cc1ccccc1O` (stereo not drawn), with 115% and 98%; and `CCN(CC)c1ccc(C(=N)c2ccc(N(CC)CC)cc2)cc1`, with -24.8% (active).
Then `N#Cc1c(-c2ccccc2)cc(-c2ccccc2)n(CCCCC(=O)NO)c1=O`, with 20%; and `COc1ccc(OC)c(-c2cn3nc(-c4c[nH]c5ccc(Br)cc45)sc3n2)c1`, with 59.1%; and `O=C(CCc1nc2sc3c(c2c(=O)[nH]1)CCC3)NCc1cn(-c2ccccc2)nc1-c1ccccc1`, with 83.6%.
Then `Cn1c(=O)c2c(nc(N3CCCC3)n2C)n(C)c1=O`, with 99.5%.
As to `COc1ccc2c(c1)[n+](=O)c(/C=C/C(=O)c1cc(OC)c(OC)c(OC)c1)c(C)n2[O-]`, the growth is 24.9%.
As for `Cc1cc2cn3c4ccc(O)cc4nc(N)c3c2cc1C`, the figure is -9.7% (active); as for `Cc1ccc(C(CC(=O)O)c2c(C)[nH][nH]c2=O)cc1` (stereo not drawn), 101%.
Then `CN(C)c1ccc(-c2ccc(-c3ccc(C(=N)N)cc3)s2)cc1`, with -69.7% (active).
As for `O=C1CCC(C(=O)N/N=C/c2cc(F)ccc2F)N1` (stereo not drawn), the figure is 111%.
For `C#Cc1ccc(C(=O)NCc2ccc(/C=C/C(=O)c3nccn3C)cc2)cc1`, the growth is 18%.
As for `CCNC(=O)N1CCc2cc(OC)c(OCCc3ccc(OC)nc3)cc2C1c1ccc(C)cc1C` (stereo not drawn), the figure is 8.04% (active).
As for `COc1cc2c3c(cccc3c1)C(=O)N(CCN1CCCC1)C2=O`, the figure is -3.53% (active).

The values above are taken from PubChem BioAssay (NCI).
